The record followed here is PubChem BioAssay.

Sequence of Epidermal growth factor receptor (Homo sapiens) (P00533 whole entry, looked up): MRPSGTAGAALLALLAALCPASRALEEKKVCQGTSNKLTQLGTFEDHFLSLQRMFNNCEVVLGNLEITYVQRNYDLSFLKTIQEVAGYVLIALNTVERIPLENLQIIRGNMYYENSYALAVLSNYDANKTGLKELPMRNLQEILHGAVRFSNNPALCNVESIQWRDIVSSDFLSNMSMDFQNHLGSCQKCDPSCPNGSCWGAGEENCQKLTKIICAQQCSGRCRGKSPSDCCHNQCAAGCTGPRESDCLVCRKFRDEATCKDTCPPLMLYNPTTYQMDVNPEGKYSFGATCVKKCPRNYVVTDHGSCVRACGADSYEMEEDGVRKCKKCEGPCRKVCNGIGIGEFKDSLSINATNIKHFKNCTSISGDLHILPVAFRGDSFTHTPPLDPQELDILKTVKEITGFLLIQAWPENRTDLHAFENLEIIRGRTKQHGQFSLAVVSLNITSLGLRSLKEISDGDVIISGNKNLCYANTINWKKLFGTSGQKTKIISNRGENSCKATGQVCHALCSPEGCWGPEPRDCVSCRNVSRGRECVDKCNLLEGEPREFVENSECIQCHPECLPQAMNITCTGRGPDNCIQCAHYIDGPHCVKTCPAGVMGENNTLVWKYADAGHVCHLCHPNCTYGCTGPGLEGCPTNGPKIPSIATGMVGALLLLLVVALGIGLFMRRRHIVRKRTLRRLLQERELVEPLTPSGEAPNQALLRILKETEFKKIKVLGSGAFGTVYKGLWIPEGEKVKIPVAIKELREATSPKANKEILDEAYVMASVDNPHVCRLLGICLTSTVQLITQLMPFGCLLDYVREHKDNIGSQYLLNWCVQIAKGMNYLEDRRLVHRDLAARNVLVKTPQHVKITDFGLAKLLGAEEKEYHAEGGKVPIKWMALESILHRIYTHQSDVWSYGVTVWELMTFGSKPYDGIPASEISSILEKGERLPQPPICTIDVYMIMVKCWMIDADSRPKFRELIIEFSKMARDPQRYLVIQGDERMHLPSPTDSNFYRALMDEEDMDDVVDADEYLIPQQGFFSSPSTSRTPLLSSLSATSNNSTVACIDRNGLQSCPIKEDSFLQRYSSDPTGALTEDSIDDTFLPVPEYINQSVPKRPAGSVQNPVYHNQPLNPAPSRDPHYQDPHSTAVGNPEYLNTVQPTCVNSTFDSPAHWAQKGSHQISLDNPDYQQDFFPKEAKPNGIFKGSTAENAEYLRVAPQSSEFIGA

This assay concerns the target Epidermal growth factor receptor (Homo sapiens) (UniProt P00533). The experiment in a line: EGFR binders on small-molecule microarrays, primary screen, biochemical, small-molecule microarray, 635 nm fluorescence (AID 1104).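 Note: score merges 667 nm emission intensity with spot signal to noise over triplicate slides.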 To be noted: EGFR binding, higher = more signal.
`CO[C@H]1COC(=O)CC=C[C@H](C)[C@@H](OC)COC(=O)[C@@H](C)NC(=O)CC=C[C@@H]1C` had a composite z-score of 1.27.

Turning to `CCOC(=O)[C@H](Cc1ccccc1)NC(=O)OC1CC(CCC2CC(CC)=NO2)OC2(CCCC(COC(=O)NCCC(C)C)O2)C1` (stereo partly specified), the composite z-score stood at 0.0954. On to `CC(C)CON=C1C[C@@H](O)[C@@H](O)[C@@H]2[C@@H]3C(=O)N(c4ccc(F)cc4F)C(=O)[C@@H]3CC[C@H]12`, for which the composite z-score was determined as 0.59. `CC(C)(C)N1C(=O)[C@H]2[C@H]3[C@H](O)[C@H](O)CC(=NO[C@@H]4O[C@H](CO)[C@@H](O)[C@H](O)[C@H]4O)[C@H]3CC[C@H]2C1=O` had a composite z-score of 0.408. `COC(=O)C=CCCc1coc(C=CCNC(=O)OC)n1` returned a composite z-score of 0.867. `Cc1ccc(S(=O)(=O)OC[C@H]2CN3[C@H](c4ccc(Br)cc4)[C@@H](C)CC[C@H]3C(=O)O2)cc1` came in with a composite z-score of -0.0807.

For `CO[C@@H]1COC(=O)[C@@H](C)NC(=O)CC=C[C@@H](C)[C@H](NS(=O)(=O)c2ccc(C)cc2)COC(=O)[C@H](C)NC(=O)CC=C[C@H]1C`, the composite z-score was found to be 0.57. `COC(=O)[C@H](C)NC(=O)CCC1CC(OC(=O)NCc2ccc3c(c2)OCO3)CC2(CCCC(COC(=O)NCC3CCCCC3)O2)O1` (stereo partly specified) gave a composite z-score of 0.621. Molecule `C#CCCCON=C1C[C@@H](O)[C@@H](O)[C@@H]2[C@@H]3C(=O)N(C(C)(C)C)C(=O)[C@@H]3CC[C@H]12` showed a composite z-score of -0.0084. Molecule `CCOC(=O)NN=C1C[C@@H](O)[C@@H](O)[C@@H]2[C@@H]3C(=O)N(C(C)(C)C)C(=O)[C@@H]3CC[C@H]12` showed a composite z-score of 0.705. Turning to `C[C@H]1COC(=O)[C@@H]2CCCN2C(=O)[C@@H](C)COC(=O)[C@H](Cc2ccccc2)NC1=O`, the composite z-score was 0.911. `CCOC(=O)NN=C1C[C@@H](O)[C@@H](O)[C@@H]2[C@@H]3C(=O)N(c4cccc(Oc5ccccc5)c4)C(=O)[C@@H]3CC[C@H]12` registered a composite z-score of 0.381.

In turn, `CCOC(=O)C1=NO[C@@]2(C=C(Br)C3(OCCCO3)[C@H]3O[C@H]32)C1` came in with a composite z-score of 1.13. Molecule `CO[C@@H]1COC(=O)[C@H](CCSC)NC(=O)CC=C[C@@H](C)COC(=O)CCC[C@H]1C` gave a composite z-score of 1.03.

Consider `CCOC(=O)[C@H](Cc1ccccc1)NC(=O)CCC1CC(OC(=O)NCc2cccc3ccccc23)CC2(CCCC(COC(=O)NCCC(C)C)O2)O1` (stereo partly specified), for which the composite z-score is -0.135. For `CC[C@@H](c1ccccc1)n1c(=O)n2n(c1=O)[C@H]1[C@H](O)[C@@H]3O[C@@H]3C(=O)[C@H]1CC2`, the composite z-score amounted to 0.489. `CCc1cc2c(nc1CC)CCN(CCC(C)=NO[C@H](C)c1cn([C@H](CO)Cc3ccccc3)nn1)C2` returned a composite z-score of 0.1.

`CCOC(=O)[C@H](CC(C)C)NC(=O)CCC1CC(OC(=O)NCc2ccc3c(c2)OCO3)CC2(CCCC(COC(=O)NCC(c3ccccc3)c3ccccc3)O2)O1` (stereo partly specified) had a composite z-score of -0.519. The same measure for `CCOC(=O)CCN1C(=O)[C@H]2[C@H]3[C@H](O)[C@H](O)CC(=NOCC(C)C)[C@H]3CC[C@H]2C1=O`: 0.214. In turn, `O=C1[C@H]2[C@H]3[C@H](O)[C@H](O)CC(=NOCc4ccccc4)[C@@H]3CC[C@H]2C(=O)N1C[C@@H]1CCCO1` yielded a composite z-score of -0.0735. The same measure for `CCOC(=O)[C@H](CC(C)C)NC(=O)CCC1CC(OC(=O)NCc2cccc3ccccc23)CC2(CCCC(COC(=O)NCC3CCCCC3)O2)O1` (stereo partly specified): 0.344; for `CC(C)=CCCC(C)=CCON=C1C[C@@H](O)[C@@H](O)[C@@H]2[C@@H]3C(=O)N(c4cccc(Oc5ccccc5)c4)C(=O)[C@@H]3CC[C@@H]12`: 0.118. Next, `O=C1[C@H]2[C@H]3[C@H](O)[C@H](O)CC(=NOC[C@@H](O)COCc4ccco4)[C@H]3CC[C@H]2C(=O)N1c1ccc(F)cc1F`: -0.553. Next, `COc1ccc(O[C@@H]2[C@H](O)CO[C@H]2C=Cc2ccccc2)cc1`: -0.033; `COC(=O)[C@@H]1CC[C@H](C)[C@@H](c2ccc(C)cc2)N1C(=O)c1ccc(C=NO[C@@H]2O[C@H](COC(C)=O)[C@@H](OC(C)=O)[C@H](OC(C)=O)[C@H]2OC(C)=O)cc1`: 0.323.

In turn, `CO[C@H]1COC(=O)[C@H](C)NC(=O)[C@@H](C)COC(=O)[C@H]2CCCN2C(=O)CC=C[C@H]1C` registered a composite z-score of 0.627. `CC(C)=CCCC(C)=CCON=C1C[C@@H](O)[C@@H](O)[C@@H]2[C@@H]3C(=O)N(c4ccc(F)cc4F)C(=O)[C@@H]3CC[C@H]12` showed a composite z-score of 0.531. For `COc1cc(O)c(C(=O)C=Cc2ccc3c(c2)OCO3)c(OC)c1`, the composite z-score is -0.229.

`COc1ccc(O[C@H]2C=C[C@@H](c3ccccc3)O[C@@H]2CON=C2[C@H]3CCn4c(=O)n(-c5ccccc5)c(=O)n4[C@H]3[C@H](O)[C@@H]3O[C@H]23)cc1` returned a composite z-score of 0.318.

The molecule `COc1ccc(COC(=O)NN=C2C[C@@H](O)[C@@H](O)[C@@H]3[C@@H]4C(=O)N(Cc5ccccc5)C(=O)[C@@H]4CC[C@H]23)cc1` returned a composite z-score of -0.432. On to `CO[C@H]1COC(=O)[C@@H](C)COC(=O)[C@@H](OCc2ccccc2)C=C[C@@H]1C`, for which the composite z-score was -0.0072. Consider `COc1ccc(O[C@H]2C=C[C@@H](c3ccccc3)O[C@@H]2CON=C(C)CCN2CCc3nc(-c4ccccc4)c(-c4ccccc4)cc3C2)cc1`, for which the composite z-score is -0.538. Take `CCN1C(=O)[C@H]2[C@H]3[C@H](O)[C@H](O)CC(=O)[C@H]3CC[C@H]2C1=O`: the composite z-score is 0.371.

For `CCCNC(=O)OC[C@H]1O[C@H](CCON=C(C)C)C=C[C@@H]1Oc1ccc(OC)cc1`, the composite z-score is -0.0864. `CCOC(=O)NN=C1C[C@@H](O)[C@@H](O)[C@@H]2[C@@H]3C(=O)N(c4ccc(F)cc4F)C(=O)[C@@H]3CC[C@@H]12`: the composite z-score was 0.527.

For `C[n+]1ccc(-c2ccc(CO)cc2)cc1`, the composite z-score stood at 1.51.
